Source: PubChem (National Center for Advancing Translational Sciences (NCATS))
An excerpt weighted towards active compounds, which were near 2.9% of everything screened.
DRD3 antagonist = qHTS of D3 Dopamine Receptor Antagonist: qHTS. D(3) dopamine receptor (Homo sapiens), P35462. D3R cells, DiscoveRx beta-arrestin luminescence, antagonist mode; hits give low values. max response, negative = inhibition, %. actives 2.5% (n = 360,000); in the data active = max response below about -50%; inconclusive = no clear call, values can overlap the other calls; also: % is scaled to controls: 0 for no effect and ±100 for the full control effect
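Cells expressing the human receptor were seeded at 1500 cells/well, incubated overnight at 37 degrees C in 5% CO2, then exposed to library compounds with dopamine controls for 90 minutes at 37 degrees C before luminescent detection.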
Rango dissoc inh = qHTS Assay for Inhibitors of RanGTP induced Rango (Ran-regulated importin-beta cargo) - Importin beta complex dissociation; Snurportin-1 (Homo sapiens) + GTP-binding nuclear protein Ran (Homo sapiens) + Importin …; Biochemical FRET Rango-importin beta, RanGTP-induced dissociation; Potency, µM (titrated, usually from 46.1 µM), for inactives: at the top dose activity change, negative = inhibition; actives 0.071% (n = 340,000); AID 540253, 2011; also: potency is read from the fitted curve at half-maximal effect; % of control where 0% means no effect; nearly all actives have a fitted effect of over 45% in size
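Quantitative HTS using a FRET biosensor: 0.1 uM Rango, 0.25 uM importin beta, 0.6 uM Ran, 2 mM GTP, 0.2 uM RCC1 final, PBS with DTT, Tween-20 and BSA. Post-read taken 45 min after Ran addition.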
Rango complex inh = qHTS Assay for Inhibitors of Rango (Ran-regulated importin-beta cargo) - Importin beta complex formation; Rango CFP/YFP FRET sensor + importin beta, 45 min; Potency, µM (series often up to 92.2 µM), for inactives: top-dose inhibition of complex formation; actives 0.031% (n = 340,000); Importin subunit beta-1 (Homo sapiens), Q14974; AID 540263, 2011;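 also: potency is read from the fitted curve at half-maximal effect; 0% = DMSO wells and 100% = buffer wells lacking importin beta; nearly all actives have a fitted effect of over 15% in size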
Target sequence (Q14974 whole entry, looked up): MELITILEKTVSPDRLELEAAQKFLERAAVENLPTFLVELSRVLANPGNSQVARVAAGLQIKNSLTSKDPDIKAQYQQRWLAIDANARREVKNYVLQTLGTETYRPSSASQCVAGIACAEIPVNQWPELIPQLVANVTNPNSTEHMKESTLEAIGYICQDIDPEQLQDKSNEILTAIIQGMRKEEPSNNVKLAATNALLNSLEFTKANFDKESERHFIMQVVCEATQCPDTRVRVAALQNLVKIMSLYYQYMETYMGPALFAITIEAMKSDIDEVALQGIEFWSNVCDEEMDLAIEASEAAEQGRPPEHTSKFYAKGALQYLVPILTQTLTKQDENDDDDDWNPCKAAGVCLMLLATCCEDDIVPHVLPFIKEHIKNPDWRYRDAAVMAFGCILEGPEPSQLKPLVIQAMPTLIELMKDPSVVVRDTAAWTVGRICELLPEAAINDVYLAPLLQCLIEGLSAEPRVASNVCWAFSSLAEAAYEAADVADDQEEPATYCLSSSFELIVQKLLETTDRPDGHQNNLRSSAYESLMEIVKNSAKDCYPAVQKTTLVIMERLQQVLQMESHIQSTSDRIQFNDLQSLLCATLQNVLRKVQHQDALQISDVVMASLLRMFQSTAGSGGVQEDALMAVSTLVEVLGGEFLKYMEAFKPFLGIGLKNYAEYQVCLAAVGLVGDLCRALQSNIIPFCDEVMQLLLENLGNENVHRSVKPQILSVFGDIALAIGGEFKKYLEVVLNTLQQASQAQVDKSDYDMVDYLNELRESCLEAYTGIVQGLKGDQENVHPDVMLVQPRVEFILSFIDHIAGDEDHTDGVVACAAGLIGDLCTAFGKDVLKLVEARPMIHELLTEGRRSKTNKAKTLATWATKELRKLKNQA
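FRET biosensor (snurportin 1 IBB flanked by EYFP and cerulean), 50 nM, with compound 5 min, then 0.125 microM importin beta in PBS, 1 mM DTT, 0.02% Tween-20, 0.1% BSA. CFP/YFP ratio read after 45 min at room temperature; pre-read flags interference.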
D3 ag = qHTS of D3 Dopamine Receptor Agonist: qHTS; max activation, %; D(3) dopamine receptor (Homo sapiens), P35462; D3R DiscoveRx beta-arrestin cells, luminescence, 90 min; actives 0.58% (n = 410,000); in the data active = max activation above about 30%; also: 0% is about no effect
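Cells at 1500/well, incubated overnight, then treated with pinned compounds (dopamine as control) for 90 min at 37 degrees C. DiscoveRx reagent added for 30 - 60 minutes at room temperature; luminescence read.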
Mm-Cpn inhibitor = Inhibitors of TCP-1 ring complex (TRiC) of Methanococcus maripaludis (MmCpn): qHTS | Potency, µM (doses to about 76.9 µM), for inactives: at the highest dose activity, negative = inhibition, actives largely listed as inhibitors | actives 0.031% (n = 330,000) | AID 504842, 2011 | Chaperonin Mm-Cpn (Methanococcus maripaludis) | purified Mm-Cpn ATPase, ADP Transcreener TR-FRET; active = well fitted inhibition curve with a large enough effect; inconclusive = small, poorly fitted or top-dose-only effect; also: potency is read from the fitted curve at half-maximal effect; % is scaled to controls: 0 for no effect and ±100 for the full control effect; nearly all actives have a fitted effect of over 80% in size
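Reaction buffer contained 30 mM Tris pH 7.4, 100 mM KCl, 5 mM MgCl2 and 1 mM DTT. Mm-CPN (25 nM final) hydrolysed 10 uM ATP over 30 min at 37°C; ADP was read by HTRF.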
TSG101-PTAP inh = qHTS Assay for Iinhibitors of HIV-1 Budding by Blocking the Interaction of PTAP/TSG101 | Fluorescence polarization, FITC-PTAP peptide / Tsg101 binding | Potency, µM (doses to about 115 µM), for the others: at the top dose activity change, negative = inhibition, most hits filed as inhibitors | 340,000 tested, under 10 active; active = well fitted inhibition curve with a large enough effect in the main read-out, with a control signal flat, not every such curve was filed as active; inconclusive = small, poorly fitted or top-dose-only effect, or effect the other way, or a change in a side signal; inactive = no such curve, though single readings can be large or run the other way; also: potency is read from the fitted curve at half-maximal effect; % of control where 0% means no effect
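Fluorescence polarization binding of Tsg101 binding domain (10 uM final) to FITC-labeled PTAP peptide (50 nM final) in HEPES pH 7.5 buffer with NaCl, Tween 20, EDTA, TCEP. Compounds added before peptide; binding 20 min at RT.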
* hit, by the source's call. Unless noted, calls follow the shape of the full dose curve.

How did C[N+]1(CC2COC(c3ccccc3)(c3ccccc3)O2)CCCCC1 (stereo unspecified) do in these assays?
D3 ag: 4

Results for C=CCn1c(=O)n([C@@H]2O[C@H](CO)[C@@H](O)[C@H]2O)c2nc(N)[nH]c(=O)c21 ?
D3 ag: 1

How did Cc1ccc(C2CC(C(F)(F)F)n3nc(C(=O)NCc4c(C)nn(C)c4C)c(Cl)c3N2)cc1 (stereo unspecified) do in these assays?
DRD3 antagonist: 30; Rango dissoc inh: 3%; Rango complex inh: -2%; D3 ag: 34*; Mm-Cpn inhibitor: 1%; TSG101-PTAP inh: 0%

Results for O=C(O)c1ccc(NCc2cccnc2)c([N+](=O)[O-])c1 ?
DRD3 antagonist: -83*; Rango dissoc inh: -5%; Rango complex inh: -1%; D3 ag: -5; Mm-Cpn inhibitor: -3%; TSG101-PTAP inh: -8%

What do the screens show for `O=C(NCC(c1ccco1)N1CCN(c2ccccc2F)CC1)C(=O)NC1CCCC1` (stereo unspecified)?
DRD3 antagonist: 20; Rango dissoc inh: 1%; Rango complex inh: -1%; D3 ag: 36*; Mm-Cpn inhibitor: 0%; TSG101-PTAP inh: -4%

Results for COc1ccc(C(=O)NN=C2CCCC2)cc1OC ?
DRD3 antagonist: 11; Rango dissoc inh: 14%; Rango complex inh: -2%; D3 ag: -19; Mm-Cpn inhibitor: 1%; TSG101-PTAP inh: -6%

Results for O=C(C1CCN(S(=O)(=O)c2cccc3cccnc23)CC1)N1CCc2ccccc21 ?
DRD3 antagonist: -53*; Rango dissoc inh: -16%; Rango complex inh: 0%; D3 ag: 1; Mm-Cpn inhibitor: -6%; TSG101-PTAP inh: -6%

What do the screens show for `CCOC(=O)c1ccc(NC(=O)COCc2cc(-c3ccc4c(c3)OCO4)on2)cc1`?
D3 ag: 1

What do the screens show for `O=C(Nc1ccccc1C(=O)O)c1ccc(NC(=O)C2CCCO2)cc1` (stereo unspecified)?
DRD3 antagonist: 9; Rango dissoc inh: -8%; Rango complex inh: 0%; D3 ag: -2; Mm-Cpn inhibitor: -7%; TSG101-PTAP inh: -3%

How did CCOC(=O)[C@]12CCCC=C1N(Cc1ccc3c(c1)OCO3)C(=O)[C@H](CC(=O)NCCCCc1ccccc1)C2 do in these assays?
DRD3 antagonist: -51*; D3 ag: 0

What do the screens show for `COc1cc(-c2ccc3sc(-c4ccsc4)c(C#CCO)c3c2)cc(OC)c1OC`?
DRD3 antagonist: 51; Rango dissoc inh: 10%; Rango complex inh: -1%; D3 ag: 50*; Mm-Cpn inhibitor: -29%; TSG101-PTAP inh: 3%

How did COCCCNCCOc1cc(C(C)C)ccc1C do in these assays?
DRD3 antagonist: -66*; Rango dissoc inh: 9%; Rango complex inh: 5%; D3 ag: -4; Mm-Cpn inhibitor: -1%; TSG101-PTAP inh: -4%

How did Cc1ccc(S(=O)(=O)Nc2ccc3c(c2)nc(CCN2CCCC2)n3C)cc1 do in these assays?
DRD3 antagonist: -57*; Rango dissoc inh: 14%; Rango complex inh: inconclusive; D3 ag: -14; Mm-Cpn inhibitor: -2%; TSG101-PTAP inh: 0%

What do the screens show for `CCOc1ccc(CCNc2ncnc3onc(-c4ccc(F)cc4)c23)cc1OCC`?
D3 ag: 5

How did Cc1sc2ncnc(N3CCC(C(=O)Nc4ccc(Br)cc4Br)CC3)c2c1C do in these assays?
DRD3 antagonist: 21; Rango dissoc inh: 14%; Rango complex inh: 1%; D3 ag: 9; Mm-Cpn inhibitor: inconclusive; TSG101-PTAP inh: 0%

What do the screens show for `COc1ccccc1OCc1nnc(-c2ccccc2)o1`?
D3 ag: 8

Results for CCOC(=O)c1sc(Nc2ccc(OCC)cc2)nc1C ?
DRD3 antagonist: 5; Rango dissoc inh: 20%; Rango complex inh: -1%; D3 ag: -2; Mm-Cpn inhibitor: -8%; TSG101-PTAP inh: 2%

What do the screens show for `COC(=O)c1c(NC(=O)CN2CCCc3ccccc32)sc(C)c1C`?
DRD3 antagonist: -60*; Rango dissoc inh: -2%; Rango complex inh: 2%; D3 ag: -11; Mm-Cpn inhibitor: -4%; TSG101-PTAP inh: 2%

What do the screens show for `CCOC(=O)c1c(NC(=O)c2cc(-c3ccc(Br)cc3)on2)sc(C)c1C`?
D3 ag: 5

Results for COc1ccccc1C(=O)COC(=O)C1CCN(S(=O)(=O)c2ccc(C)c(C)c2)CC1 ?
DRD3 antagonist: 6; Rango dissoc inh: -10%; Rango complex inh: -3%; D3 ag: -3; Mm-Cpn inhibitor: 2%; TSG101-PTAP inh: 0%

What do the screens show for `CCCc1noc(-c2ccc(NCc3ccccc3OC)c([N+](=O)[O-])c2)n1`?
D3 ag: -9

How did COc1ccccc1CC(=O)NC1CCN(Cc2ccccc2)CC1 do in these assays?
DRD3 antagonist: -23; Rango dissoc inh: 7%; Rango complex inh: -5%; D3 ag: -22; Mm-Cpn inhibitor: 0%; TSG101-PTAP inh: -3%

How did O=C(NN1C(=O)/C(=C/c2ccc(O)c([N+](=O)[O-])c2)SC1=S)c1ccccc1Cl do in these assays?
DRD3 antagonist: -74*; Rango dissoc inh: 1%; Rango complex inh: inconclusive; D3 ag: -31; Mm-Cpn inhibitor: -19%; TSG101-PTAP inh: 3%

Results for Cc1noc(C)c1C(=O)N1CCC1(C)C(=O)NS(=O)(=O)c1cccc(Cl)c1 (stereo unspecified) ?
DRD3 antagonist: -5; D3 ag: 30*

What do the screens show for `O=C1C=C(c2cccc(OCc3ccccc3)c2)C[C@@H](c2ccc3c(c2)OCO3)C1`?
DRD3 antagonist: -11; Rango dissoc inh: 12%; Rango complex inh: 0%; D3 ag: 35*; Mm-Cpn inhibitor: 1%; TSG101-PTAP inh: -1%

How did CN1c2ccc(Cl)cc2-c2nc(SCC(=O)NCc3ccc(F)cc3)ncc2S1(=O)=O do in these assays?
D3 ag: -17
